# Reference: article PMC10954555
# Tests used:
# [1] = molecular target: Large ribosomal subunit protein uL1 (UniProt P62906); assay: cross-linking mass spectrometry; other
# [2] = molecular target: 60S ribosome subunit biogenesis protein NIP7 homolog (UniProt Q9Y221); assay: cross-link between two proteins; cross-linking mass spectrometry; other
# [3] = molecular target: Heat shock cognate 71 kDa protein (UniProt P11142); assay: other; cross-linking mass spectrometry; other
# [4] = molecular target: Stress-70 protein, mitochondrial (UniProt P38646); assay: cross-link between two proteins; cross-linking mass spectrometry; other
# THO complex subunit 2 = THO complex subunit 2 (UniProt Q8NI27); assay: other; cross-linking mass spectrometry; other
# THO complex subunit 1 [5] = molecular target: THO complex subunit 1 (UniProt Q96FV9); assay: cross-link between two proteins; cross-linking mass spectrometry; other
# [6] = molecular target: Transcription initiation factor TFIID subunit 5 (UniProt Q15542); assay: other; cross-linking mass spectrometry; other
# [7] = molecular target: Transcription initiation factor TFIID subunit 9 (UniProt Q16594); assay: other; cross-linking mass spectrometry; other
# [8] = molecular target: Transcription initiation factor TFIID subunit 9B (UniProt Q9HBM6); assay: other; cross-linking mass spectrometry; other
# [9] = molecular target: Transcription initiation factor TFIID subunit 12 (UniProt Q16514); assay: cross-link between two proteins; cross-linking mass spectrometry; other
# ELAV-like protein 1 = ELAV-like protein 1 (UniProt Q15717); assay: other; affinity purification or IP with mass spectrometry; other
# [10] = molecular target: Heterogeneous nuclear ribonucleoprotein L (UniProt P14866); assay: cross-link between two proteins; affinity purification or IP with mass spectrometry; cross-linking mass spectrometry; other
# [11] = molecular target: DNA topoisomerase 3-alpha (UniProt Q13472); assay: cross-link between two proteins; cross-linking mass spectrometry; other
# [12] = molecular target: RecQ-mediated genome instability protein 1 (UniProt Q9H9A7); assay: as above
# [13] = molecular target: Heterogeneous nuclear ribonucleoprotein A0 (UniProt Q13151); assay: as above
# [14] = molecular target: Paired amphipathic helix protein Sin3a (UniProt Q96ST3); assay: as above
# Pinin = Pinin (UniProt Q9H307); assay: as above
# [15] = molecular target: Polyhomeotic-like protein 2 (UniProt Q8IXK0); assay: as above
# [16] = molecular target: Pre-mRNA-processing factor 19 (UniProt Q9UMS4); assay: as above
# [17] = molecular target: SAGA-associated factor 29 (UniProt Q96ES7); assay: as above
# [18] = molecular target: Sin3 histone deacetylase corepressor complex component SDS3 (UniProt Q9H7L9); assay: as above
# [19] = molecular target: Splicing factor 3A subunit 1 (UniProt Q15459); assay: as above
# [20] = molecular target: Transcription factor JunD (UniProt P17535); assay: as above
# [21] = molecular target: Transcription initiation factor TFIID subunit 3 (UniProt Q5VWG9); assay: as above
# [22] = molecular target: Transcription initiation factor TFIID subunit 9 (UniProt Q16594); assay: as above
# [23] = molecular target: Transcription initiation factor TFIID subunit 9B (UniProt Q9HBM6); assay: as above
# [24] = molecular target: Apoptotic chromatin condensation inducer in the nucleus (UniProt Q9UKV3); assay: cross-linking mass spectrometry; other
# Protein lin-54 homolog [25] = molecular target: Protein lin-54 homolog (UniProt Q6MZP7); assay: cross-linking mass spectrometry; other
# Protein lin-9 homolog = Protein lin-9 homolog (UniProt Q5TKA1); assay: cross-linking mass spectrometry; other
# THO complex subunit 1 [26] = molecular target: THO complex subunit 1 (UniProt Q96FV9); assay: cross-linking mass spectrometry; other
# [27] = molecular target: ATP-dependent chromatin remodeler CHD4 (UniProt Q14839); assay: other; cross-linking mass spectrometry; other
# [28] = molecular target: Metastasis-associated protein MTA1 (UniProt Q13330); assay: other; cross-linking mass spectrometry; other
# [29] = molecular target: Transcriptional repressor p66-alpha (UniProt Q86YP4); assay: other; cross-linking mass spectrometry; other
# DNA topoisomerase 2-beta = DNA topoisomerase 2-beta (UniProt Q02880); assay: other; cross-linking mass spectrometry; other
# [30] = molecular target: Heterogeneous nuclear ribonucleoprotein A/B (UniProt Q99729); assay: other; cross-linking mass spectrometry; other
# [31] = molecular target: Heterogeneous nuclear ribonucleoprotein Q (UniProt O60506); assay: other; cross-linking mass spectrometry; other
# Histone H1.2 = Histone H1.2 (UniProt P16403); assay: other; cross-linking mass spectrometry; other
# [32] = molecular target: Mediator of RNA polymerase II transcription subunit 17 (UniProt Q9NVC6); assay: other; cross-linking mass spectrometry; other
# [33] = molecular target: Methyl-CpG-binding domain protein 2 (UniProt Q9UBB5); assay: other; cross-linking mass spectrometry; other
# [34] = molecular target: Methylcrotonoyl-CoA carboxylase beta chain, mitochondrial (UniProt Q9HCC0); assay: other; cross-linking mass spectrometry; other
# [35] = molecular target: Probable ATP-dependent RNA helicase DDX23 (UniProt Q9BUQ8); assay: other; cross-linking mass spectrometry; other
# Protein lin-54 homolog [36] = molecular target: Protein lin-54 homolog (UniProt Q6MZP7); assay: other; cross-linking mass spectrometry; other
# RNA-binding protein EWS = RNA-binding protein EWS (UniProt Q01844); assay: other; cross-linking mass spectrometry; other
# [37] = molecular target: Scaffold attachment factor B1 (UniProt Q15424); assay: other; cross-linking mass spectrometry; other
# [38] = molecular target: Serine/arginine-rich splicing factor 1 (UniProt Q07955); assay: other; cross-linking mass spectrometry; other
# Spindlin-1 = Spindlin-1 (UniProt Q9Y657); assay: other; cross-linking mass spectrometry; other
# THO complex subunit 7 = THO complex subunit 7 (UniProt Q6I9Y2); assay: other; cross-linking mass spectrometry; other
# [39] = molecular target: Torsin-1A-interacting protein 1 (UniProt Q5JTV8); assay: other; cross-linking mass spectrometry; other
# [40] = molecular target: Transcription initiation factor TFIID subunit 12 (UniProt Q16514); assay: other; cross-linking mass spectrometry; other
# [41] = molecular target: Trifunctional enzyme subunit beta, mitochondrial (UniProt P55084); assay: other; co-fractionation; cross-linking mass spectrometry; other
# Trifunctional enzyme subunit beta, mitochondrial, sequence (P55084 whole entry): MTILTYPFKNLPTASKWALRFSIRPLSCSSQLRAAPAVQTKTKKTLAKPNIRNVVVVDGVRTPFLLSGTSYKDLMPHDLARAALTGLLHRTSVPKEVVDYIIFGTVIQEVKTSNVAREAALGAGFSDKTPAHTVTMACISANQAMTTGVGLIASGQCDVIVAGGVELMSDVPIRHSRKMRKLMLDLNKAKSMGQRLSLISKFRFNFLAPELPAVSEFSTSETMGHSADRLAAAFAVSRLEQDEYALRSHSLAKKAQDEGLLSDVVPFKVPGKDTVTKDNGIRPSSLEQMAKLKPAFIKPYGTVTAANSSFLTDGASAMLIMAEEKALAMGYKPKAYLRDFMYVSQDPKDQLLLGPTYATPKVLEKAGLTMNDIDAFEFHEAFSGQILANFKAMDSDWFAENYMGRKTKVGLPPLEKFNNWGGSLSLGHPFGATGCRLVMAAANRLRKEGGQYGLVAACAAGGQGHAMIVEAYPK
# Transcription initiation factor TFIID subunit 10, Q12962, sequence (Q12962 whole entry): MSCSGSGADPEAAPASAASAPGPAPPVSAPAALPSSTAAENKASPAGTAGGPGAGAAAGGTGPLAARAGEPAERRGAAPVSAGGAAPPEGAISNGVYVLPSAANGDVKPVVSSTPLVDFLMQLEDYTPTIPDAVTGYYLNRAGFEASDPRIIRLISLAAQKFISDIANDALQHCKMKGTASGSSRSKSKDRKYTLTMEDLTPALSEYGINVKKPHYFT
# Transcription initiation factor TFIID subunit 9B, sequence (Q9HBM6 whole entry): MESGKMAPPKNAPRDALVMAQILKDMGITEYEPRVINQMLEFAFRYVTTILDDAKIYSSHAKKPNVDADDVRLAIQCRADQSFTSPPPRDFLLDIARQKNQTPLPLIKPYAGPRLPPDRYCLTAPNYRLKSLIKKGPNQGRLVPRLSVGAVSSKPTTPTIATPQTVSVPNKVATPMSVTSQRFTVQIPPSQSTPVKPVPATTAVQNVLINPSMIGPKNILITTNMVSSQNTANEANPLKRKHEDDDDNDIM
# Transcription initiation factor TFIID subunit 12, sequence (Q16514 whole entry): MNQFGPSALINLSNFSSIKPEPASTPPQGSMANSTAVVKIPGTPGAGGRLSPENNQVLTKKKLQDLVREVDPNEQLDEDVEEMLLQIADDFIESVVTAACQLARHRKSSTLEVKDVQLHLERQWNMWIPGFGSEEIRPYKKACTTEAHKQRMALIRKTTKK
# Transcription initiation factor TFIID subunit 9, sequence (Q16594 whole entry): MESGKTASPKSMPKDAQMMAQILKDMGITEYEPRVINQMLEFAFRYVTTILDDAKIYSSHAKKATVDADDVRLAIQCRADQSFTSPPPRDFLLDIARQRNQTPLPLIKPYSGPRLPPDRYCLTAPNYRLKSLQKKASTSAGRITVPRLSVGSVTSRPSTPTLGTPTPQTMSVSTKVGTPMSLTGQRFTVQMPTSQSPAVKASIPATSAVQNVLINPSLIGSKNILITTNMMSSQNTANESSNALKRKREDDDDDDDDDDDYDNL
# THO complex subunit 2, sequence (Q8NI27 whole entry, one chain of several): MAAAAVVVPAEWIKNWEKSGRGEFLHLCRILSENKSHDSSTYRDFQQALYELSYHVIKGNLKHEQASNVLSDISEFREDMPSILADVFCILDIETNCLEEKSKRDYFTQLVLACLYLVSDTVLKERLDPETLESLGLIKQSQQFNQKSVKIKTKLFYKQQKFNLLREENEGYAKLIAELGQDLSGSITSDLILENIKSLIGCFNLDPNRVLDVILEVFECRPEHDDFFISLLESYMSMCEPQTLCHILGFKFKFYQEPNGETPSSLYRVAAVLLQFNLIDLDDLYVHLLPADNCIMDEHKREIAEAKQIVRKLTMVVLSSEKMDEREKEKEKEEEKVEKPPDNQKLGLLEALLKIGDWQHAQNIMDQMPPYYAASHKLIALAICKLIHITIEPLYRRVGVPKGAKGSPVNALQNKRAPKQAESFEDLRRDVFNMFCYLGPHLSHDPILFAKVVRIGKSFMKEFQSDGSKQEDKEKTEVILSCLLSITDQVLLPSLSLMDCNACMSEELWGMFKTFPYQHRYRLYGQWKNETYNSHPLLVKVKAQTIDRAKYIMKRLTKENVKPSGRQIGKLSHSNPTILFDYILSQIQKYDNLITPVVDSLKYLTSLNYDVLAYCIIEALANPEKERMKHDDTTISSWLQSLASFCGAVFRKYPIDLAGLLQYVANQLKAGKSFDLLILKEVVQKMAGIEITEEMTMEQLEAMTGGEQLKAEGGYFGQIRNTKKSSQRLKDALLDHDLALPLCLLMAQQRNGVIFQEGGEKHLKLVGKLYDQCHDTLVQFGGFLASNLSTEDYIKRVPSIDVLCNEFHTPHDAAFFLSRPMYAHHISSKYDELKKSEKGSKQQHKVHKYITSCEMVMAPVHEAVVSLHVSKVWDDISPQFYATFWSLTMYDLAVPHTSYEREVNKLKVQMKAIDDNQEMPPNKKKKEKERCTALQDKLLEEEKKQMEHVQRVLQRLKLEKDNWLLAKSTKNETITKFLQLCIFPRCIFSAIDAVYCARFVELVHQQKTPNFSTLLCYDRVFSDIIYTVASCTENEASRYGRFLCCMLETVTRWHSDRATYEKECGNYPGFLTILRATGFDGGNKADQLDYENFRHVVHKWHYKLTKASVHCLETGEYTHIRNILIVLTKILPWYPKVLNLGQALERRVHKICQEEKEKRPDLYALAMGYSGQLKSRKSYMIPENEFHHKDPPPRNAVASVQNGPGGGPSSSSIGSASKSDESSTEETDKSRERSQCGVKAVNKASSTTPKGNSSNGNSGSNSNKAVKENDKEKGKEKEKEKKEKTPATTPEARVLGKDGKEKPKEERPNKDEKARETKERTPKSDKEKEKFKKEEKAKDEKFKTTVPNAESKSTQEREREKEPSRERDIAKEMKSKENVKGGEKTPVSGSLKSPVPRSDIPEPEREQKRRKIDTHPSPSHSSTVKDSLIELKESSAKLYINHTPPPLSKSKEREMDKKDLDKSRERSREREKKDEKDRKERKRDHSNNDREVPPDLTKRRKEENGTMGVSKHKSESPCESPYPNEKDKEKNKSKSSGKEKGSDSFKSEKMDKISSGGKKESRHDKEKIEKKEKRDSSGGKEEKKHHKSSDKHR
# Endoplasmic reticulum chaperone BiP, P11021, sequence (P11021 whole entry): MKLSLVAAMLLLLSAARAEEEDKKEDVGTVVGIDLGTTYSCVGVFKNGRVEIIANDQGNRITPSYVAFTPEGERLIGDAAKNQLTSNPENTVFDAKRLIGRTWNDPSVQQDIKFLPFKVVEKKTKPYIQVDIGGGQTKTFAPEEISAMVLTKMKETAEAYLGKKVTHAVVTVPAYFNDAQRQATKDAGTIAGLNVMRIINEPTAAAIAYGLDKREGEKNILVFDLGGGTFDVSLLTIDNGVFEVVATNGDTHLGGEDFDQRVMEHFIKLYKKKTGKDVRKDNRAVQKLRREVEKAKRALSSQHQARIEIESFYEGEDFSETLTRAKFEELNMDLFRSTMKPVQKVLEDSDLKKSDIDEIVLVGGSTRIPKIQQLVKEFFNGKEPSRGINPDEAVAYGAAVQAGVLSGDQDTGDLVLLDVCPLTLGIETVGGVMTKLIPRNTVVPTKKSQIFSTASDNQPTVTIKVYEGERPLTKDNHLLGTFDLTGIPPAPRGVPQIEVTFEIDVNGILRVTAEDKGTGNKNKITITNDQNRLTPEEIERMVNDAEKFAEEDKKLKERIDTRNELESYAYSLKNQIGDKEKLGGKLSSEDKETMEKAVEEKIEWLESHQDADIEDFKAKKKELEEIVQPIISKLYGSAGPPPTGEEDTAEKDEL
# Protein lin-54 homolog, sequence (Q6MZP7 whole entry): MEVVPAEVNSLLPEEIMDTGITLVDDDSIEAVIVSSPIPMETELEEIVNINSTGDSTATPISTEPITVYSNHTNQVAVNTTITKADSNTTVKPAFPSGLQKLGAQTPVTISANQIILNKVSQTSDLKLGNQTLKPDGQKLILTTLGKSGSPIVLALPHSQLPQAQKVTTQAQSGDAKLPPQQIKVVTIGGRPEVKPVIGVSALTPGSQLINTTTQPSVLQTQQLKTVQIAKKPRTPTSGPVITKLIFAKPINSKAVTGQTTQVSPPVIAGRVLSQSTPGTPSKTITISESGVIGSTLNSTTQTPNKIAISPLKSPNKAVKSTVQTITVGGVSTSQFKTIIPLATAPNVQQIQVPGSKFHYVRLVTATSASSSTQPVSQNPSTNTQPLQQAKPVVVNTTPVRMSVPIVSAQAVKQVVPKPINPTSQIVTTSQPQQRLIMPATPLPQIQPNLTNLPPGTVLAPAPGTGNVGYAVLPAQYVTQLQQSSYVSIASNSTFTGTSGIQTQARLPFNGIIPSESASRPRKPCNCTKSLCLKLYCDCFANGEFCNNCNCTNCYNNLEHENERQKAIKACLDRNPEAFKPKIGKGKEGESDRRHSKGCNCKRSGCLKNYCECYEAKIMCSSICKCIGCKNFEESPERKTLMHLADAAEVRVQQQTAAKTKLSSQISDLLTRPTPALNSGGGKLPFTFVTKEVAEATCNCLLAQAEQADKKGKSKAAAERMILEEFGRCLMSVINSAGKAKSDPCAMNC
# Heterogeneous nuclear ribonucleoprotein A0, sequence (Q13151 whole entry): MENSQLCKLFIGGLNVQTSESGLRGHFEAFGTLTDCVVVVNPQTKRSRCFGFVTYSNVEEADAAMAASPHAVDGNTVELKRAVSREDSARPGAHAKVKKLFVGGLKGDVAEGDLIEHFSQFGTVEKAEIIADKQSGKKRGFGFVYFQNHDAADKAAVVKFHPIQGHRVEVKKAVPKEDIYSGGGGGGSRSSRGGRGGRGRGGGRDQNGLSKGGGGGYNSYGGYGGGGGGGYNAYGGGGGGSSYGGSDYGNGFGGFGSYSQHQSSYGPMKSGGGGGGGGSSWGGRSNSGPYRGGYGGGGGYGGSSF
# Sin3 histone deacetylase corepressor complex component SDS3, sequence (Q9H7L9 whole entry, one chain of several): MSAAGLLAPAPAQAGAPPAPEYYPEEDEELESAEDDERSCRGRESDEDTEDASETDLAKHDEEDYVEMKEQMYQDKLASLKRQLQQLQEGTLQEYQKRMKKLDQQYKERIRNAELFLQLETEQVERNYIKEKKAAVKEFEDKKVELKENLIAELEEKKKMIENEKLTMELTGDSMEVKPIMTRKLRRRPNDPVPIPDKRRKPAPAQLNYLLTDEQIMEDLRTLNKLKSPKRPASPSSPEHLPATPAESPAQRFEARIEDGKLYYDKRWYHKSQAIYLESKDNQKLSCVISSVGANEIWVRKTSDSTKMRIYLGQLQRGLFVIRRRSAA
substance,measurement,setting,value
"28S rRNA (cytosine(4447)-C(5))-methyltransferase, P46087",listed as a hit,[1],yes
same,listed as a hit,[2],yes
"Endoplasmic reticulum chaperone BiP, P11021",listed as a hit,[3],yes
same,listed as a hit,[4],yes
"THO complex subunit 7, Q6I9Y2",listed as a hit,THO complex subunit 2,yes
same,listed as a hit,THO complex subunit 1 [5],yes
"Transcription initiation factor TFIID subunit 4, O00268",listed as a hit,[6],yes
same,listed as a hit,[7],yes
same,listed as a hit,[8],yes
same,listed as a hit,[9],yes
"Heterogeneous nuclear ribonucleoproteins C1/C2, P07910",listed as a hit,ELAV-like protein 1,yes
same,listed as a hit,[10],yes
"RecQ-like DNA helicase BLM, P54132",listed as a hit,[11],yes
same,listed as a hit,[12],yes
"Heterogeneous nuclear ribonucleoproteins A2/B1, P22626",listed as a hit,[13],yes
"Heterogeneous nuclear ribonucleoprotein A1, P09651",listed as a hit,[13],yes
"Histone deacetylase complex subunit SAP30, O75446",listed as a hit,[14],yes
"RNA-binding protein with serine-rich domain 1, Q15287",listed as a hit,Pinin,yes
"E3 ubiquitin-protein ligase RING1, Q06587",listed as a hit,[15],yes
"Pre-mRNA-splicing factor SPF27, O75934",listed as a hit,[16],yes
"DNA topoisomerase 3-alpha, Q13472",listed as a hit,[12],yes
"Transcriptional adapter 3, O75528",listed as a hit,[17],yes
"Paired amphipathic helix protein Sin3a, Q96ST3",listed as a hit,[18],yes
"Breast cancer metastasis-suppressor 1-like protein, Q5PSV4",listed as a hit,[18],yes
"Splicing factor 3B subunit 2, Q13435",listed as a hit,[19],yes
"Cyclic AMP-dependent transcription factor ATF-2, P15336",listed as a hit,[20],yes
"Transcription initiation factor TFIID subunit 10, Q12962",listed as a hit,[9],yes
same,listed as a hit,[21],yes
same,listed as a hit,[22],yes
"Transcription initiation factor TFIID subunit 12, Q16514",listed as a hit,[22],yes
same,listed as a hit,[23],yes
"Histone deacetylase complex subunit SAP18, O00422",listed as a hit,[24],yes
"Protein lin-52 homolog, Q52LA3",listed as a hit,Protein lin-54 homolog [25],yes
same,listed as a hit,Protein lin-9 homolog,yes
"THO complex subunit 2, Q8NI27",listed as a hit,THO complex subunit 1 [26],yes
"Metastasis-associated protein MTA2, O94776",listed as a hit,[27],yes
same,listed as a hit,[28],yes
same,listed as a hit,[29],yes
"DNA topoisomerase 2-alpha, P11388",listed as a hit,DNA topoisomerase 2-beta,yes
"Heterogeneous nuclear ribonucleoprotein U, Q00839",listed as a hit,[30],yes
"Heterogeneous nuclear ribonucleoprotein R, O43390",listed as a hit,[31],yes
"Histone H1.3, P16402",listed as a hit,Histone H1.2,yes
"Mediator of RNA polymerase II transcription subunit 6, O75586",listed as a hit,[32],yes
"Transcriptional repressor p66-beta, Q8WXI9",listed as a hit,[33],yes
"Methylcrotonoyl-CoA carboxylase subunit alpha, mitochondrial, Q96RQ3",listed as a hit,[34],yes
"CD2 antigen cytoplasmic tail-binding protein 2, O95400",listed as a hit,[35],yes
"Protein lin-9 homolog, Q5TKA1",listed as a hit,Protein lin-54 homolog [36],yes
"RNA-binding protein FUS, P35637",listed as a hit,RNA-binding protein EWS,yes
"Scaffold attachment factor B2, Q14151",listed as a hit,[37],yes
"Serine/arginine-rich splicing factor 3, P84103",listed as a hit,[38],yes
"Spindlin interactor and repressor of chromatin-binding protein, Q9BUA3",listed as a hit,Spindlin-1,yes
"THO complex subunit 5, Q13769",listed as a hit,THO complex subunit 2,yes
same,listed as a hit,THO complex subunit 7,yes
"Prelamin-A/C, P02545",listed as a hit,[39],yes
"Transcription initiation factor TFIID subunit 5, Q15542",listed as a hit,[40],yes
same,listed as a hit,[8],yes
"Transcription initiation factor TFIID subunit 6, P49848",listed as a hit,[8],yes
"ATP-dependent chromatin remodeler CHD4, Q14839",listed as a hit,[29],yes
"Trifunctional enzyme subunit alpha, mitochondrial, P40939",listed as a hit,[41],yes
